# Assay results published in the supplement of paper PMC8728848.
# Shown is part of a subset that was picked to be rich in the strongest signals.
# B1: EULS2 M1 (Oryza sativa) (protein)
# chain: MVYCRANPNYAMTARNGAVVLAPANPKDEYQHWIKDMRWSTSIKDEEGYPAFALVNKATGQAIKHSLGQSHPVRLVPYNPEVMDESVLWTESRDVGNGFRCIRMVNNIYLNFDAFHGDKYHGGVRDGTDIVLWKLCEGDNQRWKIQPYYILEQKLISEEDLNSAVDHHHHHH
# How the values were obtained:
# Test in all cases: glycan array binding signal (z-score within array); higher = stronger binding
# Conditions in all cases: glycan notation: IUPAC condensed, linker removed
# [1] = molecular target: Fuc(a1-2)Gal(b1-3)GalNAc(a1-3)[Fuc(a1-2)]Gal(b1-4)Glc
# How it was run: (§1)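 Glycan array binding is given as a within-array Z-score, which can be read as non-binding when negative. The arrays, 3228 of them, came from the Consortium for Functional Glycomics database and were retained only where the protein sequence was available. Z-scores were averaged across arrays of the same protein sequence at different concentrations or buffers and across linkers.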
# [2] = molecular target: Fuc(a1-2)Gal(b1-3)GlcNAc(b1-3)Gal(b1-4)Glc
# How it was run: as §1
# [3] = molecular target: Fuc(a1-2)Gal(b1-3)GlcNAc(b1-3)[Gal(b1-4)GlcNAc(b1-6)]Gal(b1-4)Glc
# How it was run: as §1
# [4] = molecular target: Fuc(a1-2)Gal(b1-4)GlcNAc(b1-3)[Fuc(a1-2)Gal(b1-4)GlcNAc(b1-6)]GalNAc
# How it was run: as §1
# [5] = molecular target: Fuc(a1-2)Gal(b1-4)[Fuc(a1-3)]GlcNAc
# How it was run: as §1
# Fuc(a1-2)Gal6S(b1-4)Glc = molecular target: Fuc(a1-2)Gal6S(b1-4)Glc
# How it was run: as §1
# [6] = molecular target: Fuc(a1-2)[Gal(a1-3)]Gal(b1-3)GlcNAc
# How it was run: as §1
# [7] = molecular target: Fuc(a1-2)[Gal(a1-3)]Gal(b1-4)GlcNAc
# How it was run: as §1
# [8] = molecular target: Fuc(a1-2)[GalNAc(a1-3)]Gal(b1-3)GlcNAc(b1-2)Man(a1-3)[Fuc(a1-2)[GalNAc(a1-3)]Gal(b1-3)GlcNAc(b1-2)Man(a1-6)]Man(b1-4)GlcNAc(b1-4)GlcNAc
# How it was run: as §1
# [9] = molecular target: Fuc(a1-2)[GalNAc(a1-3)]Gal(b1-4)GlcNAc(b1-2)Man
# How it was run: as §1
# Gal(a1-3)Gal(b1-3)GlcNAc = molecular target: Gal(a1-3)Gal(b1-3)GlcNAc
# How it was run: as §1
# [10] = molecular target: Gal(a1-3)Gal(b1-3)GlcNAc(b1-2)Man
# How it was run: as §1
# [11] = molecular target: Gal(a1-3)Gal(b1-4)GlcNAc(b1-2)Man(a1-3)[Gal(a1-3)Gal(b1-4)GlcNAc(b1-2)Man(a1-6)]Man(b1-4)GlcNAc(b1-4)GlcNAc
# How it was run: as §1
# [12] = molecular target: Gal(b1-3)GlcNAc(b1-3)Gal(b1-3)GlcNAc
# How it was run: as §1
# [13] = molecular target: Gal(b1-3)[Fuc(a1-4)]GlcNAc(b1-2)Man
# How it was run: as §1
# [14] = molecular target: Gal(b1-3)[Fuc(a1-4)]GlcNAc(b1-2)Man(a1-3)[Gal(b1-3)[Fuc(a1-4)]GlcNAc(b1-2)Man(a1-6)]Man(b1-4)GlcNAc(b1-4)[Fuc(a1-6)]GlcNAc
# How it was run: as §1
# [15] = molecular target: Gal(b1-3)[Fuc(a1-4)]GlcNAc(b1-3)Gal(b1-3)[Fuc(a1-4)]GlcNAc
# How it was run: as §1
# [16] = molecular target: Gal(b1-3)[Neu5Ac(a2-6)]GalNAc
# How it was run: as §1
# [17] = molecular target: Gal(b1-4)GlcNAc(b1-2)Man(a1-3)[Gal(b1-4)GlcNAc(b1-2)Man(a1-6)]Man(b1-4)GlcNAc(b1-4)GlcNAc
# How it was run: as §1
# [18] = molecular target: Gal(b1-4)GlcNAc(b1-2)Man(a1-3)[GlcNAc(b1-4)][Gal(b1-4)GlcNAc(b1-2)Man(a1-6)]Man(b1-4)GlcNAc(b1-4)GlcNAc
# How it was run: as §1
# [19] = molecular target: Gal(b1-4)GlcNAc(b1-2)[Gal(b1-4)GlcNAc(b1-4)]Man(a1-3)[Gal(b1-4)GlcNAc(b1-2)[Gal(b1-4)GlcNAc(b1-6)]Man(a1-6)]Man(b1-4)GlcNAc(b1-4)GlcNAc
# How it was run: as §1
# [20] = molecular target: Gal(b1-4)GlcNAc(b1-2)[Gal(b1-4)GlcNAc(b1-4)]Man(a1-3)[GlcNAc(b1-4)][Gal(b1-4)GlcNAc(b1-2)Man(a1-6)]Man(b1-4)GlcNAc(b1-4)GlcNAc
# How it was run: as §1
# [21] = molecular target: Gal(b1-4)GlcNAc(b1-3)Gal(b1-3)GlcNAc
# How it was run: as §1
# [22] = molecular target: Gal(b1-4)GlcNAc(b1-3)Gal(b1-4)GlcNAc(b1-3)Gal(b1-4)GlcNAc(b1-3)Gal(b1-4)GlcNAc(b1-2)[Gal(b1-4)GlcNAc(b1-3)Gal(b1-4)GlcNAc(b1-3)Gal(b1-4)GlcNAc(b1-3)Gal(b1-4)GlcNAc(b1-6)]Man(a1-6)[Gal(b1-4)GlcNAc(b1-3)Gal(b1-4)GlcNAc(b1-3)Gal(b1-4)GlcNAc(b1-3)Gal(b1-4)GlcNAc(b1-2)Man(a1-3)]Man(b1-4)GlcNAc(b1-4)[Fuc(a1-6)]GlcNAc
# How it was run: as §1
# [23] = molecular target: Gal(b1-4)GlcNAc(b1-6)GalNAc
# How it was run: as §1
# [24] = molecular target: Gal(b1-4)GlcNAc(b1-6)[Gal(b1-4)GlcNAc(b1-3)]GalNAc
# How it was run: as §1
# [25] = molecular target: Gal3S(b1-3)[Fuc(a1-4)]GlcNAc
# How it was run: as §1
# Gal3S(b1-4)Glc6S = molecular target: Gal3S(b1-4)Glc6S
# How it was run: as §1
# Gal6S(b1-3)GlcNAc6S = molecular target: Gal6S(b1-3)GlcNAc6S
# How it was run: as §1
# [26] = molecular target: GalNAc(b1-3)Gal(a1-6)Gal(b1-4)Glc
# How it was run: as §1
# [27] = molecular target: GalNAc(b1-4)GlcNAc(b1-3)GalNAc(b1-4)GlcNAc
# How it was run: as §1
# Glc(b1-4)Glc = molecular target: Glc(b1-4)Glc
# How it was run: as §1
# GlcA(b1-3)GlcNAc = molecular target: GlcA(b1-3)GlcNAc
# How it was run: as §1
# [28] = molecular target: GlcNAc(b1-2)[GlcNAc(b1-4)]Man(a1-3)[GlcNAc(b1-4)][GlcNAc(b1-2)[GlcNAc(b1-6)]Man(a1-6)]Man(b1-4)GlcNAc(b1-4)[Fuc(a1-6)]GlcNAc
# How it was run: as §1
# GlcNAc(b1-3)Fuc = molecular target: GlcNAc(b1-3)Fuc
# How it was run: as §1
# [29] = molecular target: GlcNAc(b1-3)Gal(b1-4)GlcNAc
# How it was run: as §1
# [30] = molecular target: GlcNAc(b1-3)[GlcNAc(b1-6)]Gal(b1-4)GlcNAc
# How it was run: as §1
# [31] = molecular target: Man(a1-3)[Man(a1-6)]Man(b1-4)GlcNAc(b1-4)GlcNAc
# How it was run: as §1
# Man(a1-6)Man = molecular target: Man(a1-6)Man
# How it was run: as §1
# Man(b1-4)GlcNAc = molecular target: Man(b1-4)GlcNAc
# How it was run: as §1
# [32] = molecular target: Neu5Ac(a2-3)Gal(b1-3)GlcNAc
# How it was run: as §1
# [33] = molecular target: Neu5Ac(a2-3)Gal(b1-3)[Neu5Ac(a2-6)]GalNAc
# How it was run: as §1
# Neu5Ac(a2-3)Gal(b1-4)Glc = molecular target: Neu5Ac(a2-3)Gal(b1-4)Glc
# How it was run: as §1
# [34] = molecular target: Neu5Ac(a2-3)Gal(b1-4)GlcNAc(b1-2)[Neu5Ac(a2-3)Gal(b1-4)GlcNAc(b1-6)]Man(a1-6)[Neu5Ac(a2-3)Gal(b1-4)GlcNAc(b1-2)Man(a1-3)][GlcNAc(b1-4)]Man(b1-4)GlcNAc(b1-4)GlcNAc
# How it was run: as §1
# [35] = molecular target: Neu5Ac(a2-6)Gal(b1-4)GlcNAc(b1-2)Man(a1-3)[GlcNAc(b1-2)Man(a1-6)]Man(b1-4)GlcNAc(b1-4)GlcNAc
# How it was run: as §1
# [36] = molecular target: Neu5Ac(a2-6)Gal(b1-4)GlcNAc(b1-3)Gal(b1-4)GlcNAc(b1-6)[Gal(b1-3)]GalNAc
# How it was run: as §1
# [37] = molecular target: Neu5Ac(a2-8)Neu5Ac(a2-3)Gal(b1-4)Glc
# How it was run: as §1
# [38] = molecular target: Neu5Gc(a2-6)Gal(b1-4)GlcNAc
# How it was run: as §1
# [39] = molecular target: Neu5Gc(a2-8)Neu5Gc(a2-6)Gal(b1-4)GlcNAc
# How it was run: as §1
binder,measurement,setting,value
B1,glycan array binding signal (z-score),[1],-0.333
same,glycan array binding signal (z-score),[2],-0.208
same,glycan array binding signal (z-score),[3],-0.34
same,glycan array binding signal (z-score),[4],-0.457
same,glycan array binding signal (z-score),[5],-0.363
same,glycan array binding signal (z-score),Fuc(a1-2)Gal6S(b1-4)Glc,-1.48
same,glycan array binding signal (z-score),[6],0.694
same,glycan array binding signal (z-score),[7],-0.349
same,glycan array binding signal (z-score),[8],3.99
same,glycan array binding signal (z-score),[9],-1
same,glycan array binding signal (z-score),Gal(a1-3)Gal(b1-3)GlcNAc,3.45
same,glycan array binding signal (z-score),[10],-0.609
same,glycan array binding signal (z-score),[11],0.844
same,glycan array binding signal (z-score),[12],-0.334
same,glycan array binding signal (z-score),[13],1.75
same,glycan array binding signal (z-score),[14],1.19
same,glycan array binding signal (z-score),[15],3.42
same,glycan array binding signal (z-score),[16],1.39
same,glycan array binding signal (z-score),[17],-0.312
same,glycan array binding signal (z-score),[18],1.31
same,glycan array binding signal (z-score),[19],-0.584
same,glycan array binding signal (z-score),[20],0.188
same,glycan array binding signal (z-score),[21],-0.203
same,glycan array binding signal (z-score),[22],0.636
same,glycan array binding signal (z-score),[23],0.271
same,glycan array binding signal (z-score),[24],-0.195
same,glycan array binding signal (z-score),[25],-0.905
same,glycan array binding signal (z-score),Gal3S(b1-4)Glc6S,2.56
same,glycan array binding signal (z-score),Gal6S(b1-3)GlcNAc6S,10.9
same,glycan array binding signal (z-score),[26],2.84
same,glycan array binding signal (z-score),[27],-0.842
same,glycan array binding signal (z-score),Glc(b1-4)Glc,2.81
same,glycan array binding signal (z-score),GlcA(b1-3)GlcNAc,0.171
same,glycan array binding signal (z-score),[28],2.74
same,glycan array binding signal (z-score),GlcNAc(b1-3)Fuc,-0.923
same,glycan array binding signal (z-score),[29],0.2
same,glycan array binding signal (z-score),[30],-0.56
same,glycan array binding signal (z-score),[31],3.41
same,glycan array binding signal (z-score),Man(a1-6)Man,3.16
same,glycan array binding signal (z-score),Man(b1-4)GlcNAc,-0.283
same,glycan array binding signal (z-score),[32],-0.972
same,glycan array binding signal (z-score),[33],0.067
same,glycan array binding signal (z-score),Neu5Ac(a2-3)Gal(b1-4)Glc,-0.186
same,glycan array binding signal (z-score),[34],-0.305
same,glycan array binding signal (z-score),[35],-0.661
same,glycan array binding signal (z-score),[36],0.283
same,glycan array binding signal (z-score),[37],-0.26
same,glycan array binding signal (z-score),[38],0.007
same,glycan array binding signal (z-score),[39],-0.158
